Test [1] is described as follows: qHTS RealTime-Glo MT Cell Viability Assay in HEK293 cells - 0 hour (AID 1224880). Further: top concentration of the series differs between compounds; nearly all actives have a fitted effect of over 45% in size. In outline:
(§1)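 Kinetic, non-lysing viability readout. Seed HEK293 (600/well) with reagent, incubate 5 h at 37 C/5% CO2, pin 23 nL compound in DMSO, incubate at 37 C, read luminescence at 0, 8, 16, 24, 32, 40 h.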
Background: Quantitative high-throughput screening tests each substance at several concentrations.

Test [2] in a line: A CellTox Green Cytotoxicity Assay to monitor cytotoxicity in HEK293 cells - 32 hour (AID 1224881). Further: nearly all actives have a fitted effect of over 40% in size. In a few lines:
(§2)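 Real-time, in one plate: 600 HEK293 cells/well with dead-cell DNA dye, pinned compound after 5 h, 37 C incubation over 40 h; viable cells give no appreciable fluorescence.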

Test [3] can be described thus: A CellTox Green Cytotoxicity Assay to monitor cytotoxicity in HepG2 cells - 0 hour (AID 1224882). Further: nearly all actives have a fitted effect of over 35% in size. In outline: (§3)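 Cytotoxicity was tracked as dead-cell DNA fluorescence in HepG2 cells treated with test compounds at 37 C; each time-point value comes from one kinetic series spanning 0, 8, 16, 24, 32 and 40 h.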
Test [4] in a line: A CellTox Green Cytotoxicity Assay to monitor cytotoxicity in HepG2 cells - 32 hour (AID 1224883). Further: nearly all actives have a fitted effect of over 50% in size. In outline:
as §3

The nature of test [5]: A CellTox Green Cytotoxicity Assay to monitor cytotoxicity in HEK293 cells - 8 hour (AID 1224884). Further: nearly all actives have a fitted effect of over 35% in size. In outline:
as §2

Test [6] can be described thus: qHTS RealTime-Glo MT Cell Viability Assay in HEK293 cells - 8 hour (AID 1224887). Further: top concentration of the series differs between compounds; nearly all actives have a fitted effect of over 50% in size. In outline: as §1
The nature of test [7]: A CellTox Green Cytotoxicity Assay to monitor cytotoxicity in HEK293 cells - 16 hour (AID 1224888). Further: nearly all actives have a fitted effect of over 35% in size. In outline:
as §2

Test [8] is described as follows: qHTS RealTime-Glo MT Cell Viability Assay in HepG2 cells - 0 hour (AID 1224889). Further: nearly all actives have a fitted effect of over 50% in size. In a few lines:
(§4)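 HepG2 suspension premixed with RealTime-Glo reagents is plated at 600 cells per well and left 5 h at 37 C/5% CO2. Compounds in DMSO then go in, and bioluminescence reflecting viable cell number is recorded over 40 h.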

The nature of test [9]: A CellTox Green Cytotoxicity Assay to monitor cytotoxicity in HepG2 cells - 8 hour (AID 1224890). Further: nearly all actives have a fitted effect of over 45% in size. In a few lines:
as §3

Test [10] is described as follows: qHTS assay to identify small molecule antagonists of the estrogen receptor alpha (ER-alpha) signaling pathway using the BG1 cell line in the presence of 0.1 nM 17-beta-estradiol - cell viability counter screen (AID 1259241). Further: nearly all actives have a fitted effect of over 40% in size. In a few lines:
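Following 5 days in phenol red-free medium with charcoal-stripped serum, VM7Luc4E2 cells received test compounds alongside 0.1 nM 17beta-estradiol (final) at 37C for 22 hr. Live cells were then quantified via protease-substrate fluorescence.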

Test [11] can be described thus: qHTS assay to identify small molecule antagonists of the androgen receptor (AR) signaling pathway using the MDA cell line in the presence of 0.5 nM R1881 - cell viability counter screen (AID 1259242). Further: nearly all actives have a fitted effect of over 45% in size. In a few lines: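 Cells seeded at 3,000/well and allowed 5 hr at 37C, 0% CO2 before compound transfer and R1881 (0.5 nM final) addition; 16 hr later, live-cell protease fluorescence indicated cytotoxicity.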

The target of test [12] is Estrogen receptor (Homo sapiens) (UniProt P03372). The test is described as follows: qHTS assay to identify small molecule antagonists of the estrogen receptor alpha (ER-alpha) signaling pathway using the BG1 cell line in the presence of 0.1 nM 17-beta-estradiol (AID 1259244). Further: nearly all actives have a fitted effect of over 50% in size. In outline:
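Luciferase signal from VM7Luc4E2 ERE-reporter cells, co-dosed with test compound and 0.1 nM final 17beta-estradiol for 22 h, read with ONE-Glo.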

A short description of test [13]: qHTS assay to identify small molecule HDAC inhibitors (AID 1259364). Further: potency means the concentration at half of the fitted maximal effect.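 Further: wild-type HCT-116 cells with endogenous class I/II HDAC activity; nearly all actives have a fitted effect of over 45% in size.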 In a few lines:
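HCT-116 wt cells, 1,500/well, overnight attach. Compounds (DMSO) 2 h, 37 °C. HDAC-Glo I/II, 30 min RT. Luminescence.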

A short description of test [14]: qHTS assay to identify small molecule HDAC inhibitors - cell viability counter screen (AID 1259365). In outline: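 HCT-116 wild-type, overnight attachment; 2hr drug exposure, 37C; CellTiter-Glo luminescent ATP readout after 30min RT.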
The nature of test [15]: qHTS assay to identify small molecule antagonists of the sonic hedgehog signaling (Shh) pathway - cell viability counter screen (AID 1259367). Further: nearly all actives have a fitted effect of over 55% in size. In outline:
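Conditioned medium drove Shh signaling in 3T3 Gli1-Luc cells exposed to compounds at 37C and 5% CO2. Viability was determined from CellTiter-Fluor fluorescence, with reagent incubated 1 hr after 23 hr of treatment.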

Test [16] can be described thus: qHTS RealTime-Glo MT Cell Viability Assay in HepG2 cells - 16 hour (AID 1224885). Further: nearly all actives have a fitted effect of over 50% in size. In outline:
as §4

Test [17] in a line: qHTS RealTime-Glo MT Cell Viability Assay in HEK293 cells - 24 hour (AID 1224886). In a few lines:
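Reads taken at 0, 8, 16, 24, 32 and 40 h from the same wells. HEK293 cells (600/well) carried RealTime-Glo reagents from seeding, with compound added after a 5 h settle at 37 C.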

The nature of test [18]: qHTS assay to identify small molecule phospholipidosis (PLD) inducers (AID 1259344; active means well fitted curve in the direction sought with a large enough effect; an effect the other way counts as inactive or inconclusive). In a few lines:
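After 4 h attachment on collagen I, HepG2 cells were dosed with compound alongside LipidTOX Red, kept 24 h at 37 C, fixed, and imaged for lamellar phospholipid pits.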

Test [19] in a line: qHTS assay to identify small molecule agonists of the sonic hedgehog signaling (Shh) pathway - cell viability counter screen (AID 1259366). Further: nearly all actives have a fitted effect of over 50% in size. In outline: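 Compounds in DMSO were pin-transferred onto 3T3 Gli1-Luc cells that had settled 4hr; plates then stood 24hr at 37C and 5% CO2. One hour before the end, CellTiter-Fluor was added and fluorescence recorded.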
For test [20], the target named is Androgen receptor (Homo sapiens) (UniProt P10275). In words: qHTS assay to identify small molecule antagonists of the androgen receptor (AR) signaling pathway using the MDA cell line in the presence of 0.5 nM R1881 (AID 1259243). Further: nearly all actives have a fitted effect of over 50% in size. In outline:
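Luminescence from an AR/GR-responsive MMTV-luciferase construct in MDA-kb2 breast carcinoma cells, read 30 min after ONE-Glo, following 16 hr co-treatment with compounds and 0.5 nM R1881.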

Data on 16 molecules can be found in PubChem BioAssay (Tox21).

Unmarked numbers belong to inactive results. Results filed as inconclusive are left out. The source made the active and inactive calls. Unless noted, the call rests on the fitted dose curve; in most records, active means well fitted curve in the direction sought with a large enough effect in the repeat runs; inconclusive means weak or mixed curves; inactive means no such curve, though single readings can be large; an effect the other way counts as inactive or inconclusive.

Estrogen receptor (Homo sapiens), sequence (P03372 whole entry, looked up): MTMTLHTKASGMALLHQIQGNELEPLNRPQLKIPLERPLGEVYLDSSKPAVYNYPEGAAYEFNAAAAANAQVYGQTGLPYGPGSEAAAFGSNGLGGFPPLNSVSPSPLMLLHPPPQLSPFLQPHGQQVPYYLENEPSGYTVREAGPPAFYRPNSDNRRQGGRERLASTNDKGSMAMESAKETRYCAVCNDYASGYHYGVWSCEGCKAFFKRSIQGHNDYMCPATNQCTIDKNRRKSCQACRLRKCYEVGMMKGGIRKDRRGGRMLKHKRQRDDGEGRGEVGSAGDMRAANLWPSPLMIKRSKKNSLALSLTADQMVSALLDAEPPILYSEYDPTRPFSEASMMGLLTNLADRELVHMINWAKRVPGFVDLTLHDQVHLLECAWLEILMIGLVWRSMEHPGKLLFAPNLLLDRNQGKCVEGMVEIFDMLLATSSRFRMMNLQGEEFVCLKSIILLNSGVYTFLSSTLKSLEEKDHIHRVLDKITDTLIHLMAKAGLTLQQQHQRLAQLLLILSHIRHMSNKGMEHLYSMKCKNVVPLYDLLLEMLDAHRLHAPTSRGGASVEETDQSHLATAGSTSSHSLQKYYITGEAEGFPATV
Androgen receptor (Homo sapiens), sequence (P10275 whole entry, looked up): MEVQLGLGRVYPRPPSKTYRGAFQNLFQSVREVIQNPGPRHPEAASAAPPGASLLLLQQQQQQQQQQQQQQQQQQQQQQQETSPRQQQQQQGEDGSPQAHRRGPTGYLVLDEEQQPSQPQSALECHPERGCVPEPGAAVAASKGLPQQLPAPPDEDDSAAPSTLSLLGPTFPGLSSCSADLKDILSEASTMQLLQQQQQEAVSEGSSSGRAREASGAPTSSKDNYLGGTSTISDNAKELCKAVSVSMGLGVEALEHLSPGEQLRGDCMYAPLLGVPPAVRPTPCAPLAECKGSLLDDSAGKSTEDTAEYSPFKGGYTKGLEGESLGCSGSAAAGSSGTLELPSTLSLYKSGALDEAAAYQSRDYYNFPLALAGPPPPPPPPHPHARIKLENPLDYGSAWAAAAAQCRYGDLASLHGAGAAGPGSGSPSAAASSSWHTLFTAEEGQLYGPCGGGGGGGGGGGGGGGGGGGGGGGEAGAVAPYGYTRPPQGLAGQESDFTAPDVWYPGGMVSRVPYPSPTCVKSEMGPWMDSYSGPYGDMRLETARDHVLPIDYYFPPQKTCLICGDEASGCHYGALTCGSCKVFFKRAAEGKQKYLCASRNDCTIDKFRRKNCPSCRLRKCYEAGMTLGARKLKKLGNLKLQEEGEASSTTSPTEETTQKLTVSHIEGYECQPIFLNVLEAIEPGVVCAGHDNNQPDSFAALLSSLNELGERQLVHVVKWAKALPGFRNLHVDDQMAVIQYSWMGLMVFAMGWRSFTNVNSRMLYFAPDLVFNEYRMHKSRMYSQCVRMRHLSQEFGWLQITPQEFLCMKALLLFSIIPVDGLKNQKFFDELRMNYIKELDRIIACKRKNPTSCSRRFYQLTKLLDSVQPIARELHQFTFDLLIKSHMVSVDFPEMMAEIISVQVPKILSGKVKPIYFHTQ

Turning to `c1ccc2cnncc2c1`, the call in test [1], in test [10], in test [11], in test [12], in test [14] and in test [15] was inactive. In addition, the Potency result in [2], in test [3], in test [4], in [5], in [6] and in test [7] was “inactive” in each case. For the same molecule, the Potency entry in [8], in [9] and in test [13] was “inactive” each time.

With `C=C(C)[C@H]1CC=C(C)CC1`, the outcome in [1], in [10], in test [11], in test [12] and in test [14] was inactive. Also, the Potency entry in test [2], in test [3], in test [4], in test [5], in test [6] and in test [7] was “inactive” in each case. In addition, the Potency entry in test [8], in [9] and in test [13] was “inactive” each time.

Turning to `NC(CS)C(=O)O` (configuration not stated), the result in [1], in test [16], in [10], in [11], in test [14] and in test [15] was inactive. Also, the Potency entry in test [2], in [4], in [5], in test [17], in test [6] and in [7] was “inactive” each time. Also, the Potency result in test [8], in [9], in test [18] and in [19] was “inactive” in each case.

With `C#CC(O)C(CC)CCCC` (configuration not stated), the result in [1], in test [10], in test [11], in test [14] and in test [15] was inactive. For the same molecule, the Potency entry in test [2], in test [3], in [4], in [17], in test [6] and in test [7] was “inactive” each time. Further, the Potency entry in test [8], in [9], in [20] and in [13] was “inactive” each time.

Consider `C=C(C)[C@@H]1CCC2=CC(=O)C[C@@H](C)[C@]2(C)C1`, for which the molecule was classed as inactive in test [1], in [16], in test [10], in test [11], in test [12] and in [14]. The call in [15] was inactive. The Potency result in test [2], in test [3], in [5], in [6], in test [7] and in test [8] was “inactive” in each case. Also, the Potency entry in test [9], in test [13] and in test [19] was “inactive” throughout.

Regarding `CC(C=O)Cc1ccc(C(C)C)cc1` (configuration not stated), the molecule was called inactive in test [1], in [16], in [10], in test [11], in test [14] and in [15]. Besides, the Potency result in [2], in test [4], in test [5], in [17], in test [6] and in test [7] was “inactive” throughout. The Potency result in test [8], in test [9], in [13] and in test [19] was “inactive” each time.

Turning to `CCCCCCOC(=O)CC(CC(=O)OCCCCCC)(OC(=O)CCC)C(=O)OCCCCCC`, the molecule was called inactive in [1], in [10], in test [11], in test [12] and in [15]. Moreover, the Potency result in test [2], in [3], in [4], in test [5], in [6] and in [7] was “inactive” each time. In addition, the Potency entry in test [8], in test [9], in test [20] and in test [19] was “inactive” each time.

As to `C=CCOc1nc(OCC=C)nc(OCC=C)n1`, the call in test [1], in test [10], in test [11] and in test [15] was inactive. The Potency entry in test [2], in [3], in test [4], in [5], in test [17] and in test [6] was “inactive” throughout. Further, the Potency result in test [7], in [8], in [9] and in test [13] was “inactive” throughout.

On to `N#CCN(CC#N)CCN(CC#N)CC#N`, for which the call in test [1], in test [16], in [10], in test [11] and in test [15] was inactive. The Potency result in [2], in test [4], in test [5], in [17], in test [6] and in [7] was “inactive” in each case. Further, the Potency entry in test [8], in test [9], in test [13] and in test [19] was “inactive” each time.

Regarding `Nc1ncnc2c1ncn2Cc1c(F)cccc1Cl`, the outcome in [1], in [16], in [10], in test [11], in test [12] and in [14] was inactive. Further, the call in [15] was inactive. For the same molecule, the Potency result in [2], in test [4], in test [5], in [17], in test [6] and in [7] was “inactive” each time. The Potency entry in test [8], in test [9], in test [13] and in [19] was “inactive” in each case.

With `CC1=CC(C)C(C=O)C(C)C1` (configuration not stated), the molecule was called inactive in test [1], in [16], in test [10], in [11], in test [12] and in test [14]. For the same molecule, in [15], the molecule was called inactive. Also, the Potency result in test [2], in test [4], in test [5], in test [17], in test [6] and in test [7] was “inactive” each time. The Potency entry in test [8], in test [9] and in test [13] was “inactive” throughout.

`Cc1ccccc1C(=O)O`: the molecule was classed as inactive in [1], in test [10], in [11] and in [14]. The Potency result in [2], in test [3], in test [5], in [17], in test [6] and in [7] was “inactive” in each case. Also, the Potency entry in test [8], in [9] and in test [19] was “inactive” in each case. The Potency in [13] was 30.1 µM (active).

With `CCCCCCOC(=O)c1ccccc1O`, the molecule was classed as inactive in test [1], in test [16], in test [10], in test [11], in test [14] and in test [15]. In addition, the Potency entry in [2], in test [3], in test [4], in test [17], in test [6] and in [7] was “inactive” throughout. Besides, the Potency entry in test [8], in [9], in test [20], in [13] and in test [19] was “inactive” each time.

Take `N#CCc1ccccc1[N+](=O)[O-]`: the result in [1], in [16], in test [10], in test [11], in test [14] and in [15] was inactive. The Potency result in [2], in [4], in test [5], in [17], in [6] and in test [7] was “inactive” each time. The Potency entry in test [8], in test [9], in test [13] and in test [19] was “inactive” throughout.

Regarding `CSc1ccc(C=O)cc1`, the call in test [1], in [10], in [11], in [14] and in [15] was inactive. Also, the Potency result in [2], in [3], in [4], in test [5], in test [17] and in test [6] was “inactive” throughout. The Potency result in test [7], in [8], in test [9], in test [13] and in test [19] was “inactive” each time.

Consider `CCCC=O`, for which the result in test [1], in [10], in test [11], in [14] and in test [15] was inactive. Besides, the Potency result in [2], in [3], in [4], in test [5], in test [17] and in test [6] was “inactive” in each case. The Potency result in test [7], in test [8], in test [9] and in [13] was “inactive” in each case.
